Among the test systems are DU-145 prostate; K-562 leukemia; MALME-3M melanoma; MDA-MB-231 breast; RXF 393 renal; SF-268 CNS; SF-295 CNS; SF-539 CNS; UACC-257 melanoma; M14 melanoma; HCT-15 colon; SNB-75 CNS; SNB-19 CNS; U251 CNS; PC-3 prostate; SK-MEL-5 melanoma; UACC-62 melanoma; LOX IMVI melanoma; SK-MEL-28 melanoma.
Test in all cases: NCI-60 one-dose screen, 48 h (100 = growth as untreated, 0 = no growth, -100 = all killed)
Conditions in all cases: 10 µM unless noted

Each structure is given as a SMILES string. About 83,000 compounds went through this panel and 20% of them were active in at least one assay; those are over-represented in the sample as a whole.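 48-hour exposure, single concentration, 96-well plates; percent growth endpoint where 0 means no net growth. Active: below 10.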 Unmarked numbers belong to inactive results. Calls of active or inactive are those of the source.

Take `COc1cccc(-c2nc3sccn3c2-c2ccnc(NCCNS(=O)(=O)c3ccc(C(F)(F)F)cc3)c2)c1`: the growth is 49.4% in the experiment on DU-145 prostate; 25.7% with K-562 leukemia; 42.2% in the experiment with MALME-3M melanoma; 70.1% in the experiment with MDA-MB-231 breast; 34% in the experiment on RXF 393 renal; 35.8% in the experiment on SF-268 CNS. The growth in the experiment with SF-295 CNS was 27.7%; with SF-539 CNS, 53.7%; with UACC-257 melanoma, 39.2%; with M14 melanoma, 38.4%; with HCT-15 colon, 33%; with SNB-75 CNS, 38.1%. For the same molecule, the growth was 56.5% in the experiment on SNB-19 CNS; 42.1% in the experiment with U251 CNS; 16.8% in the experiment on PC-3 prostate; 14.9% with SK-MEL-5 melanoma; 38.9% with UACC-62 melanoma; 46.3% in the experiment with LOX IMVI melanoma. For the same molecule, the growth in the experiment on SK-MEL-28 melanoma was 57.8%.

In the case of `O=C(c1ccc(Nc2nccc(NCCCCNc3ccnc4cc(Cl)ccc34)n2)cc1)N1CCCCC1`, the growth was 51.6% with DU-145 prostate; -25.3% (active) with K-562 leukemia; -78.6% (active) in the experiment on MALME-3M melanoma; -9.32% (active) in the experiment with MDA-MB-231 breast; 46.9% in the experiment on RXF 393 renal; 34.2% in the experiment on SF-268 CNS. In addition, the growth was 1.19% (active) in the experiment with SF-295 CNS; -73.7% (active) in the experiment on SF-539 CNS; -50.8% (active) in the experiment with UACC-257 melanoma; -69% (active) with M14 melanoma; 11.2% in the experiment on HCT-15 colon; -23.5% (active) in the experiment with SNB-75 CNS. Besides, the growth in the experiment with SNB-19 CNS is 24.7%; in the experiment on U251 CNS it was -31.6% (active); in the experiment on PC-3 prostate it was 28.7%; in the experiment on SK-MEL-5 melanoma, -92.3% (active); in the experiment with UACC-62 melanoma it was -23% (active); in the experiment with LOX IMVI melanoma, -83.2% (active). The growth in the experiment on SK-MEL-28 melanoma was -52.5% (active).

As to `Cc1ccc(Nc2nc(N)nc(CSCC(=O)NN)n2)cc1`, the growth is 103% in the experiment with DU-145 prostate; 96.6% with K-562 leukemia; 111% with MALME-3M melanoma; 98.9% with MDA-MB-231 breast; 103% with RXF 393 renal; 97.9% in the experiment on SF-268 CNS. Also, the growth in the experiment with SF-295 CNS is 99.3%; in the experiment with SF-539 CNS, 95.1%; in the experiment with UACC-257 melanoma, 108%; with M14 melanoma it was 114%; with HCT-15 colon, 101%; in the experiment with SNB-75 CNS, 85.2%. The growth in the experiment on SNB-19 CNS was 98.5%; with U251 CNS it was 92.9%; with PC-3 prostate, 93%; in the experiment on SK-MEL-5 melanoma, 101%; in the experiment on UACC-62 melanoma it was 90.8%; with LOX IMVI melanoma it was 95.2%. Also, the growth with SK-MEL-28 melanoma is 99.9%.

For the molecule `O=S(=O)(NCCCNc1cc(-c2c(-c3cccc(O)c3)nc3sccn23)ccn1)c1cccc(Cl)c1`, the growth in the experiment with DU-145 prostate is 55.9%; in the experiment with K-562 leukemia it was 25.4%; with MALME-3M melanoma, 48.2%; in the experiment on MDA-MB-231 breast, 73.6%; in the experiment on RXF 393 renal it was 41.1%; in the experiment on SF-268 CNS, 44.3%. Besides, the growth with SF-295 CNS is 49.3%; with SF-539 CNS, 77.4%; with UACC-257 melanoma, 68.4%; in the experiment on M14 melanoma, 41.7%; in the experiment with HCT-15 colon it was 28.4%; in the experiment on SNB-75 CNS, 14.2%. The growth in the experiment with SNB-19 CNS is 67.3%; with U251 CNS it was 53.4%; in the experiment on PC-3 prostate it was 24.6%; in the experiment with SK-MEL-5 melanoma, 31.1%; in the experiment with UACC-62 melanoma, 40.3%; in the experiment with LOX IMVI melanoma it was 29.6%. Moreover, in the experiment on SK-MEL-28 melanoma, the growth was 60.7%.

Consider `COc1ccc(/C=C/c2c(C(=O)/C=C/c3ccc(F)cc3)c(C)nc3ccccc23)cc1`, for which the growth was 35.8% in the experiment with DU-145 prostate; 10.3% with K-562 leukemia; 83.6% in the experiment on MALME-3M melanoma; 54.8% with MDA-MB-231 breast; 55.5% in the experiment with RXF 393 renal; 69.3% with SF-268 CNS. In addition, the growth in the experiment with SF-295 CNS is 62.4%; with SF-539 CNS it was 81.5%; with UACC-257 melanoma it was 66.6%; with M14 melanoma it was 65%; with HCT-15 colon it was 10.8%; in the experiment on SNB-75 CNS, 52.1%. Besides, the growth was 60.9% with SNB-19 CNS; 49.6% in the experiment on U251 CNS; 41.7% in the experiment with PC-3 prostate; 46.8% in the experiment with UACC-62 melanoma; 19.7% with LOX IMVI melanoma; 55.3% with SK-MEL-28 melanoma.

On to `Cc1cc(C)c2c(-c3nnc(N)s3)cc(=O)oc2c1`, for which the growth in the experiment with DU-145 prostate is 108%; in the experiment with K-562 leukemia, 93%; with MALME-3M melanoma, 106%; in the experiment with MDA-MB-231 breast, 101%; in the experiment on RXF 393 renal it was 109%; with SF-268 CNS it was 99.9%. The growth with SF-295 CNS was 98.7%; in the experiment with SF-539 CNS it was 90.5%; in the experiment with UACC-257 melanoma, 107%; in the experiment on M14 melanoma it was 104%; in the experiment with HCT-15 colon, 98.4%; with SNB-75 CNS it was 98.8%. The growth in the experiment on SNB-19 CNS was 99.4%; with U251 CNS, 103%; with PC-3 prostate it was 98.9%; in the experiment on SK-MEL-5 melanoma it was 98.5%; in the experiment with UACC-62 melanoma, 89.8%; with LOX IMVI melanoma, 96.7%. In addition, in the experiment on SK-MEL-28 melanoma, the growth is 104%.

With `CN1CCN(CC(=O)Nc2nc(-c3cccc(NS(=O)(=O)c4cccc5c(N(C)C)cccc45)c3)cs2)CC1`, the growth in the experiment with DU-145 prostate is 81.3%; with K-562 leukemia it was 9.93% (active); in the experiment on MALME-3M melanoma, 84%; with MDA-MB-231 breast, 50.3%; in the experiment with RXF 393 renal it was 70.4%; in the experiment on SF-268 CNS it was 76.9%. The growth was 62.1% in the experiment on SF-295 CNS; 75.6% in the experiment with SF-539 CNS; 91.2% in the experiment on UACC-257 melanoma; 102% in the experiment on M14 melanoma; 42.6% in the experiment on HCT-15 colon; 74.3% with SNB-75 CNS. Further, the growth is 73.3% with SNB-19 CNS; 65.9% with U251 CNS; 42.2% in the experiment on PC-3 prostate; 48.9% in the experiment with SK-MEL-5 melanoma; 54% with UACC-62 melanoma; 29.7% with LOX IMVI melanoma. Moreover, the growth with SK-MEL-28 melanoma is 78.2%.

On to `O=c1ssc(Cl)c1-c1ccccc1`, for which the growth with DU-145 prostate is 113%; in the experiment with K-562 leukemia, 102%; in the experiment on MALME-3M melanoma it was 100%; in the experiment on MDA-MB-231 breast, 97%; in the experiment with RXF 393 renal, 86.7%; with SF-268 CNS, 134%. The growth in the experiment with SF-295 CNS is 102%; in the experiment with SF-539 CNS, 90.7%; in the experiment with UACC-257 melanoma, 91.3%; in the experiment on M14 melanoma it was 96.7%; in the experiment on HCT-15 colon it was 101%; in the experiment on SNB-75 CNS, 90.5%. The growth in the experiment on SNB-19 CNS is 111%; in the experiment with U251 CNS it was 104%; in the experiment on PC-3 prostate, 79.5%; in the experiment with SK-MEL-5 melanoma, 97.1%; with UACC-62 melanoma, 95.4%; in the experiment on LOX IMVI melanoma it was 92.5%. For the same molecule, the growth with SK-MEL-28 melanoma is 100%.

The values above are taken from PubChem BioAssay (NCI).
